{"source": "PubChem BioAssay (NCI)", "note": "About 83,000 compounds went through this panel and 20% of them were active in at least one assay; those are over-represented in the sample as a whole.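 48-hour exposure, single concentration, 96-well plates; percent growth endpoint where 0 means no net growth. Active: below 10.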 A number with no mark means an inactive call. The source made the active and inactive calls."}
{"test_system": "MDA-MB-468 breast", "assay": "NCI-60 one-dose screen, 48 h (100 = growth as untreated, 0 = no growth, -100 = all killed)", "settings": "10 µM unless noted"}
{"smiles": "C=C(C)[C@@H]1CC[C@]2(C(=O)OCCOCCOCC[P+](c3ccccc3)(c3ccccc3)c3ccccc3)CC[C@]3(C)[C@H](CC[C@@H]4[C@@]5(C)CC[C@H](OC(=O)C(Cl)Cl)C(C)(C)[C@@H]5CC[C@]43C)[C@@H]12", "growth": "-53.7% (active)"}
{"smiles": "CC/C=C\\C[C@H](O)C/C=C1/C(=O)C=C[C@@H]1C/C=C\\CCCC(=O)NC(C)C", "growth": "1.98% (active)"}
{"smiles": "COc1ccc(C2c3cccn3-c3ccccc3N2C(C)=O)cc1", "note": "(stereo not drawn)", "growth": "93.9%"}
{"smiles": "CC(C)(C)c1cc(C(C)(C)c2ccccc2)cc(Cc2cc(C(C)(C)c3ccccc3)cc(C(C)(C)C)c2O)c1O", "growth": "95.2%"}
{"smiles": "Nc1nc(N)c2c(n1)NC(c1ccc3c(c1)OCO3)CC(c1cccc(Nc3ccncc3)c1)=N2", "note": "(stereo not drawn)", "growth": "62.7%"}
{"smiles": "O=S(Cc1ccccc1)/C(=C/NC(=S)Nc1ccccc1)c1ccccc1", "note": "(stereo not drawn)", "growth": "108%"}
{"smiles": "CN(C)CC(=O)Nc1ccc2ncnc(Nc3ccc(Oc4cccc(C(F)(F)F)c4)c(Cl)c3)c2c1", "growth": "-2% (active)"}
{"smiles": "ClC1=C(Cl)C(Cl)=C(Cl)C1=Cc1ccc(Cl)cc1", "growth": "45.3%"}
{"smiles": "CCN(CC)C(=O)CCCCCn1c2ccccc2c2c3c(c4c5ccccc5[nH]c4c21)C(=O)N(O)C3=O", "growth": "51.5%"}
{"smiles": "Cc1ccc(C2CC(c3ccc(Nc4ccnc5cc(Cl)ccc45)cc3)=NN2C=O)cc1", "note": "(stereo not drawn)", "growth": "33%"}
{"smiles": "N#CC1C(C#N)C2c3ccccc3C=CN2C1C(=O)c1ccc(Br)cc1", "note": "(stereo not drawn)", "growth": "99.6%"}
{"smiles": "Cc1cc(Br)c(C)cc1Br", "growth": "92.2%"}
{"smiles": "O=C(c1ccccc1)N1N=C(c2ccc(-n3ccc(C(F)(F)F)n3)c(F)c2)CC1c1ccc[nH]1", "note": "(stereo not drawn)", "growth": "108%"}
